SMILES strings stand for the structures. About 83,000 compounds went through this panel and 20% of them were active in at least one assay; those are over-represented in the sample as a whole.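 For each line, cells grew in 96-well plates with the test compound present at a single concentration for 48 hours.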 The source made the active and inactive calls. Rule for the calls: active = growth percent below 10; inactive = the rest.

The test concerns SK-MEL-2 melanoma. Nature of the test: NCI-60 one-dose screen, 48 h (100 = growth as untreated, 0 = no growth, -100 = all killed). The settings on record: 10 µM unless noted.
As for `COc1cc(-c2nnc(SCc3ccc(O)c4ncccc34)n2-c2ccccc2)cc(OC)c1OC`, the growth was 24.6% (inactive).
Next, `CN1c2ccccc2Sc2cc(C=C(C#N)C#N)ccc21`: 101% (inactive).
Next, `CC(=O)N(C)C1CCc2c(sc(NC(=O)c3ccc(C(C)(C)C)cc3)c2C(N)=O)C1` (stereo not given): 103% (inactive).
Next, `COc1cc(/C=N/NC(=O)c2cn(C3CC3)c3c(OC)c(N4CC5CCCNC5C4)c(F)cc3c2=O)ccc1O` (stereo not given): 113% (inactive).
Regarding `CC1(C)[C@@H](O)CC[C@]2(C)[C@H]3CC[C@@H]4[C@H]5[C@H](C(=O)/C=C\c6ccc([N+](=O)[O-])cc6)CC[C@]5(O)CC[C@@]4(C)[C@]3(C)CC[C@@H]12`, the growth was 102% (inactive).
Next, `CCCCCc1ccc(S(=O)(=O)Nc2cccc(-c3csc(NC(=O)CN4CCN(C)CC4)n3)c2)cc1`: 100% (inactive); `O=S(=O)(NCCNc1nccc(-n2cnc3ccccc32)n1)c1ccc(Br)cc1`: 108% (inactive).
Next, `COc1ccccc1-n1cc(C#N)c(N)c1C(=O)c1ccc(Br)cc1`: 70.4% (inactive); `COc1cc2oc(-c3cccc(C(=O)N[C@@H](CC(C)C)C(=O)OC(C)(C)C)c3)cc(=O)c2c(OC)c1OC`: 81.6% (inactive).
With `CC1(C)CC[C@]23CC[C@]4(C)[C@H](CC[C@@H]5[C@@]6(C)CCCN(CO)C(C)(C)[C@@H]6CC[C@]54C)[C@H]2[C@H]1OC3` the figure was 98.4% (inactive); with `CCOC(=O)c1c(NC(=O)c2ccccc2C(F)(F)F)sc2c1CCC(=O)C2`, 91.2% (inactive); with `COc1ccc(N2C(=O)c3cc(Cl)ccc3NC2SCc2ccccc2)cc1` (stereo not given), 98.9% (inactive).
Consider `CCCCCc1ccc(S(=O)(=O)Nc2cccc(-c3csc(NC(=O)CNCCN(C)C)n3)c2)cc1`, for which the growth was 108% (inactive).
For `O=C1CCCc2nc(Nc3ccc(S(=O)(=O)Nc4ccc([N+](=O)[O-])cc4)cc3)ncc21`, the growth is 111% (inactive).
For `Clc1nc2ccccc2nc1-c1nnc(C2CCCCC2)o1`, the growth is 102% (inactive).
Consider `Cc1ccc(C2=NN(C)C(=O)C3(CCCC3)C2)cc1`, for which the growth is 110% (inactive).
Next, `O=C1[C@H]2Cc3c([nH]c4ccccc34)[C@@H](c3c(Cl)cccc3Cl)N2C(=O)CN1C1CCN(CC2CCCCC2)CC1`: 111% (inactive).
With `NC(=O)c1cccc(-n2ccc3cc(NC(=O)Nc4ccc(N5CCOCC5)c(C(F)(F)F)c4)ccc32)n1` the figure was 1.78% (active); with `COc1ccc(N2CCN(C3=C(Cl)C(=O)C(C)=C(C)C3=O)CC2)cc1`, 106% (inactive); with `C=C(C=O)[C@@H]1CC[C@]2(C)[C@H](C(=O)C=C3[C@H]4C[C@](C)(C(=O)OC)CC[C@]4(C)CC[C@]32C)[C@@]1(C)CCC#N`, -22.3% (active).
Next, `CCOc1ccc(C(=O)Nc2ncc(Cc3ccc(F)cc3)s2)cc1`: -7.6% (active); `Cc1ccc(-c2cc3nc(C(Cl)Cl)nc(-c4cccs4)n3n2)cc1`: 105% (inactive); `CCOC(=O)c1c(N)c(C#N)cn1-c1cc(OC)c(OC)c(OC)c1`: 129% (inactive).
Regarding `CC(=O)C1=C(C)NC(NNC(N)=S)=NC1c1ccccc1` (stereo not given), the growth was 96.9% (inactive).
Next, `NS(=O)(=O)c1ccc(Nc2nc(N/N=C/c3ccccn3)nc(Nc3ccccc3)n2)cc1`: -82% (active); `Oc1cccc2ccc(-c3nnc(SCc4ccc(O)c5ncccc45)o3)nc12`: 8.17% (active); `O=C1CCCC2=C1C(c1c[nH]c3ccc(Br)cc13)Cc1cc(Br)ccc1N2` (stereo not given): 25.3% (inactive).
Next, `COC(=O)c1[nH]nc2c1C1(C(=O)N(C)c3ccccc31)C(C#N)=C(N)O2` (stereo not given): 105% (inactive); `CC1=NC2=NC(=O)/C(=C3/N=C(C)C=C(c4ccccc4)N3N)NN2C(c2ccccc2)=C1`: 108% (inactive); `Nc1cc(-c2c[nH]c3ccc(Br)cc23)nc2cc(-c3c[nH]c4ccc(Br)cc34)nn12`: -43.7% (active).
With `O=S(=O)(NCCNc1nccc(-n2cnc3ccccc32)n1)c1ccc(Cl)cc1` the figure was 109% (inactive).
On to `COc1ccc(Cn2cc3c(c2-c2cc(OC)c(OC)c(OC)c2)CCc2c(CN4CCOCC4)noc2-3)cc1`, for which the growth was 62.4% (inactive).
With `CN(C)CCN(C)c1ccc2ncc(C#Cc3cncc(C(=O)Nc4ccc(CN5CCN(C)CC5)c(C(F)(F)F)c4)c3)n2n1` the figure was 84.5% (inactive); with `CCO/C=N/C1=C(C#N)C(c2ccc(F)cc2)c2sc3c(CC)cccc3c2O1` (stereo not given), 42.7% (inactive); with `COc1ccc(/C=C/C(=O)c2cccc(NC(=O)CSc3nc4ccccc4c(=O)n3-c3ccccc3)c2)cc1OC`, 104% (inactive).
